Compound activity: PubChem BioAssay, Broad Institute
Shown is part of a subset that was picked to be rich in hits.
CD40 NFkB inh – inhibitors of CD40-induced NF-kB signaling, primary screen, BL2 cells, luciferase reporter, single point. CD40L-induced, 4 h. inhibition, % at 10 µM. 83,000 compounds, 0.94% hits. AID 1053188, 2014;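 active = mean inhibition of at least 50% with a set share of replicates also reaching that level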
Each line names hits and unclear results; the compound was inactive in the other large screens; [ ] = another dose, or the depositor's remark.

OC[C@@H]1Nc2ccc(C#Cc3cccnc3)cc2[C@H]2NCC[C@@H]12	none
CC(=O)N1C[C@@H]2C(c3ccccc3)[C@H](C1)N2C (stereo partly drawn)	none
COC(=O)C12OCC34C(CC5C(C)=C(O)C(=O)CC5(C)C3C(O)C1O)OC(=O)C(OC(=O)/C=C(\C)C(C)C)C24 (stereo not drawn)	CD40 NFkB inh 92
C=CCN1[C@@H]2CN(S(C)(=O)=O)C[C@H]1C2c1ccccc1 (stereo partly drawn)	none
CC(C)NC(=O)N1CC2C(c3ccccc3)C(C1)N2C (stereo not drawn)	none
CN1[C@@H]2Cn3c(cccc3=O)[C@H]1[C@@H](C(=O)NCC1CC1)[C@@H]2CO	none
CC(=NNC(=S)N1CC2CCC(CC2)C1)c1nccs1	CD40 NFkB inh 66
O=C(Cc1cccnc1)N1CCCCN2[C@H](CO)[C@@H](c3ccc(C#CC4CCCC4)cc3)[C@H]2C1	none
FC(F)(F)CN1C[C@@H]2C(c3ccc(Br)cc3)[C@H](C1)N2CC1CC1 (stereo partly drawn)	none
CC(C)NC(=O)N1C[C@@H]2N[C@H](C1)C2c1ccccc1 (stereo partly drawn)	none
CC(=O)OC(C)(C)/C=C/C(=O)C(C)(O)C1C(O)CC2(C)C3CC=C4C(CC(O)C(=O)C4(C)C)C3(C)C(=O)CC12C (stereo not drawn)	CD40 NFkB inh 60
COc1ccc(OC(=O)N(C)C[C@@H]2OCc3ccccc3-c3c(n(C)c4ccccc34)C(=O)N([C@@H](C)CO)C[C@H]2C)cc1	none
O=C(Cc1ccccc1)N1CC2(C1)[C@H](c1ccccc1)[C@H](CO)N2Cc1cccc(Cl)c1	none
C[C@@H]1CN([C@@H](C)CO)C(=O)CCCn2cc(nn2)CO[C@@H]1CN(C)C(=O)Oc1ccc2ccccc2c1	none
N#Cc1ccc(-c2ccc([C@H]3[C@H](CO)N4CCCCN(C(=O)Cc5ccccc5)C[C@@H]34)cc2)cc1	none
O=C(Cc1cccnc1)N1CCCCN2[C@H](CO)[C@@H](c3ccc(C#CC4(O)CCCC4)cc3)[C@@H]2C1	none
Clc1ccc(C2=CCCC3CCC2N3)cn1 (stereo not drawn)	none
FC(F)(F)CN1C[C@@H]2N[C@H](C1)C2c1ccc(Br)cc1 (stereo partly drawn)	none
C[C@@H]1O[C@@H](O[C@H]2C[C@@H](O)[C@]3(CO)[C@H]4[C@H](O)C[C@]5(C)[C@@H](C6COC(=O)C6)CC[C@]5(O)[C@@H]4CC[C@]3(O)C2)[C@H](O)[C@H](O)[C@H]1O (stereo partly drawn)	CD40 NFkB inh 67
CC1=CC2OC3CC4OC(=O)C=CC=CC(=O)OCCC(C)C(O)C(=O)OCC2(CC1O)C4(C)C31CO1 (stereo not drawn)	CD40 NFkB inh 103
O=C(O)[C@@H]1[C@@H](CO)[C@@H]2Cn3c(ccc(C4=CCCCC4)c3=O)[C@H]1N2C(=O)Cc1ccccn1	none
COC(=O)[C@H]1[C@H](CO)[C@H]2Cn3c(cccc3=O)[C@@H]1N2C(=O)C1CC1	none
O=C1NC(=O)c2c1c1c3ccccc3[nH]c1c1[nH]c3ccccc3c21	CD40 NFkB inh 69[25 µM]
CCCN1[C@@H]2Cn3c(ccc(-c4cccc(OC)c4)c3=O)[C@H]1[C@@H](C(=O)OC)[C@@H]2CO	none
NC(N)=N/N=C/c1cn(-c2ccccc2)nc1-c1cccs1	CD40 NFkB inh 87
COc1ccc(C#Cc2ccc([C@H]3[C@@H](CO)N4CCCCN(C(=O)Cc5ccccc5)C[C@H]34)cc2)cc1	none
Fc1ccc(CN2CC3NC(C2)C3c2ccc(Br)cc2)cc1 (stereo not drawn)	none
COC(=O)[C@@H]1[C@@H](CO)[C@@H]2Cn3c(ccc(/C=C/c4ccccc4)c3=O)[C@H]1N2CC1CCCC1	none
Cc1ccc(OC(=O)N(C)C[C@H]2OCc3ccccc3-c3c(n(C)c4ccccc34)C(=O)N([C@H](C)CO)C[C@@H]2C)cc1	none
C[C@@H]1CN([C@H](C)CO)C(=O)c2c(c3ccccc3n2C)-c2ccccc2CO[C@H]1CN(C)C(=O)Oc1ccccc1	none
COc1ccc(OC(=O)N(C)C[C@H]2OCc3ccccc3-c3c(n(C)c4ccccc34)C(=O)N([C@@H](C)CO)C[C@H]2C)cc1	none
CC=Cc1ccc2n(c1=O)C[C@@H]1[C@@H](CO)[C@H](C(=O)OC)[C@H]2N1C(=O)CC1CC1 (mixture of isomers)	none
FC(F)(F)CN1C[C@@H]2C(c3ccccc3)[C@H](C1)N2CC1CC1 (stereo partly drawn)	none
COC(=O)[C@@H]1[C@@H](CO)[C@@H]2Cn3c(ccc(-c4ccccc4)c3=O)[C@H]1N2S(=O)(=O)c1ccccc1C	none
O=C1CCC2(O)C3Cc4ccc(O)c5c4C2(CCN3CC2CC2)C1O5 (stereo not drawn)	none
CC1OC(OC2CC(O)C3(CO)C4C(O)CC5(C)C(C6=CC(=O)OC6)CCC5(O)C4CCC3(O)C2)C(O)C(O)C1O (stereo not drawn)	CD40 NFkB inh 73[25 µM]
C/C=C/c1ccc(C2[C@@H]3CN(Cc4cccc(F)c4)C[C@H]2N3)cc1 (stereo partly drawn)	none
CCOP(=O)(CCP(=O)(OCC)OCC)OCC.C[CH2][Sn]([Cl])([Cl])[CH2]C	CD40 NFkB inh 59
CCN(CC)CCOC1CCC2(C)C(=CCC3C4CCC(=O)C4(C)CCC32)C1 (stereo not drawn)	none
CC1=NNC(=O)C1Br (stereo not drawn)	CD40 NFkB inh 52
O=C(Cc1ccccc1)N1CC2(C1)[C@H](c1ccccc1)[C@@H](CO)N2Cc1cccc(Cl)c1	none
O=C(Cc1ccccn1)N1CCCCN2[C@H](C1)[C@@H](c1ccc(Br)cc1)[C@@H]2CO	none
CN1[C@@H]2CN(CC3CC3)C[C@H]1C2c1ccc(Br)cc1 (stereo partly drawn)	none
C[C@]12CC[C@@H](O)C[C@@H]1CC[C@@H]1[C@@H]2CC[C@]2(C)[C@@H](C(=O)CO)CC[C@@H]12	none
CC(=O)OC1C(=O)OCC23CCC4(C)OC4C2OC2CC(OC(=O)C=CC=CC(=O)OCCC1C)C3(C)C21CO1 (stereo not drawn)	CD40 NFkB inh 68
COC(=O)[C@H]1[C@H](CO)[C@H]2Cn3c(ccc(/C=C/c4ccccc4)c3=O)[C@@H]1N2CC1CCCC1	none
O=C(Cc1ccccn1)N1CCCCN2[C@H](CO)[C@@H](c3ccc(-c4ccccc4F)cc3)[C@@H]2C1	none
COC(=O)[C@@H]1[C@@H](CO)[C@@H]2Cn3c(ccc(C4=CCCC4)c3=O)[C@H]1N2C(=O)CC1CC1	none
C/C=C/c1ccc(C2[C@@H]3CN(Cc4cccnc4)C[C@H]2N3)cc1 (stereo partly drawn)	none
C[C@H]1CN([C@@H](C)CO)C(=O)c2c(c3ccccc3n2C)-c2ccccc2CO[C@@H]1CN(C)C(=O)Oc1ccccc1	none
O=C(O)[C@H]1[C@H](CO)[C@H]2Cn3c(ccc(-c4ccccc4F)c3=O)[C@@H]1N2C(=O)Nc1ccccc1	none
COC(=O)[C@@H]1[C@@H](CO)[C@@H]2Cn3c(ccc(C4=CCCCC4)c3=O)[C@H]1N2C(=O)Cc1ccccn1	none
C=CCN1[C@@H]2CN(C(=O)NC(C)C)C[C@H]1C2c1ccc(Br)cc1 (stereo partly drawn)	none
COC(=O)[C@H]1[C@H](CO)[C@H]2Cn3c(ccc(C4=CCCCC4)c3=O)[C@@H]1N2C(=O)Cc1ccccn1	none
COC(=O)[C@H]1[C@H](CO)[C@H]2Cn3c(cccc3=O)[C@@H]1N2Cc1nccs1	none
C[C@@H]1CN([C@H](C)CO)C(=O)c2c(c3ccccc3n2C)-c2ccccc2CO[C@@H]1CN(C)C(=O)Oc1ccccc1	none
COC(=O)[C@@H]1[C@@H](CO)[C@@H]2Cn3c(ccc(-c4cccc(F)c4)c3=O)[C@H]1N2C(=O)CC1CC1	none
Oc1ccc2c3c1OC1c4oc5ccccc5c4CC4(O)C(C2)N(CC2CC2)CCC314 (stereo not drawn)	none
CCN1CC2(COC(=O)c3ccccc3N3C(=O)CC(C)C3=O)CCC(OC)C34C5CC6C(OC)CC(O)(C5C6OC)C(O)(C(OC)C23)C14 (stereo not drawn)	none
C[C@H]1CCCC(=O)CCC/C=C/c2cc(O)cc(O)c2C(=O)O1	CD40 NFkB inh 43
